# Screening data as filed in PubChem BioAssay.
# Only some compounds are listed: those with a hit (about 13% of all), similar ones and a draw of the others.
# USP8 block: inhibitors of human USP8 deubiquitinase. P40818. purified USP8, Ub-rhodamine cleavage fluorescence, 30 min. inhibition, % at 20 µM. actives 4.2% (n = 47,000). AID 1645853
# USP7 inh: inhibitors of human USP7 deubiquitinase; AID 1645854; inhibition, % at 20 µM; purified USP7, Ub-rhodamine cleavage fluorescence; actives 0.3% (n = 47,000)
# USP10 inh: human USP10 deubiquitinase inhibition; actives 1.1% (n = 47,000); inhibition, % at 20 µM; purified USP10, Ub-rhodamine fluorescence, 60 min; Q14694
# USP30 inh: inhibitors of human USP30 deubiquitinase; actives 5.3% (n = 47,000); Q70CQ3; inhibition, % at 25 µM; purified USP30, Ub-rhodamine cleavage fluorescence; AID 1645860
# Target sequence (Q70CQ3 whole entry, looked up): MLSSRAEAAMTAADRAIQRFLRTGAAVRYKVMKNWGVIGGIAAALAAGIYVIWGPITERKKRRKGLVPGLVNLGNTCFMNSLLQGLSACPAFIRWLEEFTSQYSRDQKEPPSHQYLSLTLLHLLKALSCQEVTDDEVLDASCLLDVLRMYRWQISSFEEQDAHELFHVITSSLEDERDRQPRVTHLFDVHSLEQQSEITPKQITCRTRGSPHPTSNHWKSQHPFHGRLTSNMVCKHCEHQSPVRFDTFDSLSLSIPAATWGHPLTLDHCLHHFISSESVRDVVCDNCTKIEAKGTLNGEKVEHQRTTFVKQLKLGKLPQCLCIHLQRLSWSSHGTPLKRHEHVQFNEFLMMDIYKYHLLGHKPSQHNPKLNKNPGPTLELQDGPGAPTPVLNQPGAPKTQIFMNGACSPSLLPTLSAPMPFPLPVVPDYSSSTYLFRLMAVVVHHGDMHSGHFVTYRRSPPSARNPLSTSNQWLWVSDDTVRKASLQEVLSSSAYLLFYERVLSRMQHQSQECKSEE
# UCHL1 block: blocks human UCHL1 ubiquitin-rhodamine cleavage. P09936. purified UCHL1, Ub-rhodamine cleavage fluorescence. inhibition, % at 20 µM. actives 0.2% (n = 47,000)
# USP17 inh: human USP17-like deubiquitinase inhibition | inhibition, % at 50 µM | purified USP17, Ub-rhodamine cleavage fluorescence, 3 h | actives 6.5% (n = 47,000)
# * = called active by the depositor; i = inactive; · = no result given. Cut-off read from the data, not from the text of the source: active = inhibition above about 30%; inactive = the rest.
SMILES,USP8 block,USP7 inh,USP10 inh,USP30 inh,UCHL1 block,USP17 inh
COc1ccc(C(=O)COC(=O)/C=C/c2ccc(S(=O)(=O)Nc3cccc(S(N)(=O)=O)c3)cc2)cc1,-6,5,23,22,5,10
Cc1cccc(OCC(=O)Nc2cc(F)c3nc(N4CCOCC4)ccc3c2)c1,60*,-11,-10,-139,-5,-12
COc1ccc(S(=O)(=O)N(Cc2ccc3c(c2)CCO3)C2CC2)cc1,8,-7,9,13,3,18
CC(Nc1ccc(Oc2ccccc2)cc1)C(=O)Nc1ccc2c(c1)OCCO2 (configuration not stated),19,3,6,0,8,-25
Cc1ccc(-c2cn(CC(=O)N3CCN(c4ccccn4)CC3)c(=O)o2)cc1,30,13,16,36*,7,77*
CC1(C2CCN(c3cccc(F)c3C#N)CC2)NC(=O)NC1=O (configuration not stated),0,-13,0,32*,0,11
O=C(Cc1ccccc1F)Nc1nc(-c2ccco2)c(-c2ccco2)s1,74*,-91,-12,-111,-59,·
COc1ccc(CCNC(=O)[C@H](CCSC)NC(=O)N2CCn3c2nc2ccccc23)cc1OC,16,-4,0,75*,0,35*
Nc1c(C(=O)NC2CCCC2)nnn1-c1ccccc1F,9,4,3,20,1,0
Cc1ccc(CNC(=O)Cn2cc(S(=O)(=O)Cc3ccccc3)c3ccccc32)cc1,38*,1,2,-114,0,-38
Cc1c(S(=O)(=O)NC2CCCCNC2=O)sc2ccc(Cl)cc12 (configuration not stated),1,1,2,10,2,51*
COc1ccccc1-c1nc(-c2nnn(Cc3ccccc3)c2C)no1,8,-6,6,27,5,24
COc1cccc(C2CC(c3ccc(C)cc3)=NN2C(C)=O)c1OC (configuration not stated),0,-3,1,-16,-3,-3
COc1ccc(S(=O)(=O)N(Cc2cccnc2)Cc2cc3ccccc3[nH]c2=O)cc1,-37,-5,0,-26,-2,-21
CC(Oc1ccc(F)cc1)C(=O)Nc1ccc2nsnc2c1 (configuration not stated),83*,-7,3,-2,3,34*
COCC(=O)N1C[C@H](OCc2ccccn2)[C@H]2OCCC[C@H]21,-19,6,-4,-3,1,-7
Cc1cccc(N2CCN(C(=O)c3cc(C)n4nccc4n3)CC2)c1,11,2,0,15,1,8
CC(C)Cn1c(=O)c2ccccc2n2c(CCC(=O)NCC3CCCO3)nnc12 (configuration not stated),11,5,3,35*,2,10
Cc1cc(N2CCN(C)CC2)n2nc(CN3CCCCC3C)nc2n1 (configuration not stated),-42,0,0,-18,0,39*
Cc1ccc(C(CNC(=O)COc2ccc(F)cc2)N2CCCCC2)o1 (configuration not stated),5,-6,-3,-41,-4,-18
N#Cc1c(F)cccc1N1CCC(C2CCCCCN2C(=O)C2CC2)CC1 (configuration not stated),3,-40,0,34*,1,15
O=C(Nc1cccc(Cl)c1)C1Cn2ccnc2C2(CCN(C(=O)C3CC3)CC2)O1 (configuration not stated),-25,1,-5,4,-1,-6
COc1ccc(NCc2cc(=O)n3[nH]c(NCc4ccc(C(C)C)cc4)nc3n2)cc1,-41,3,-12,16,-39,56*
O=S(=O)(NC1CCCc2ccccc21)c1ccc(F)cc1 (configuration not stated),12,-21,7,34*,2,13
Cc1cc(Cl)ccc1NC(=O)c1cc(-c2ccncc2)n[nH]1,21,15,6,90*,6,65*
SMILES,USP8 block,USP7 inh,USP10 inh,USP30 inh,UCHL1 block,USP17 inh
COc1cccc(NC(=O)NCCc2c(C)nn(C)c2C)c1,7,2,5,0,-4,-3
Cc1ccc(NC(=O)c2ccc(Nc3nnc(C)c4ccccc34)cc2)cc1,13,3,-1,8,2,52*
CC(NC(=O)Cc1ccccc1F)c1nc(-c2cccnc2)n[nH]1 (configuration not stated),10,6,2,12,3,7
O=C(COC(=O)c1ccccc1NS(=O)(=O)c1ccc2c(c1)OCCO2)c1ccc([N+](=O)[O-])cc1,-132,6,15,-15,-1,-20
O=C(Cn1cnc(S(=O)(=O)N2CCc3ccccc32)c1)Nc1cccc(Cl)c1,-40,-2,4,-31,-3,8
CCc1ccc2[nH]c(=O)c(CN(CCc3ccc(OC)c(OC)c3)C(=O)Nc3ccccc3)cc2c1,3,5,11,54*,2,44*
O=C(Nc1ccccc1C(F)(F)F)c1cccc(S(=O)(=O)Nc2cc(C(F)(F)F)ccc2Cl)c1,0,-1,43*,17,1,27
Cc1ccc(CS(=O)(=O)c2cn(CC(=O)NCCc3ccccc3)c3ccccc23)cc1,25,7,17,-4,0,3
COc1ccc(-c2cc3c(=O)n(CC(=O)NCc4ccccc4)ncn3n2)cc1,-31,12,22,43*,2,25
O=C(CC1C(=O)Nc2nc(-c3ccccc3)nn21)Nc1cccc2ccccc12 (configuration not stated),41*,6,29,-4,0,84*
COc1ccc(-c2nc(CNS(=O)(=O)c3ccc(OC)c(C)c3)cs2)cc1,3,9,6,24,4,38*
COc1ccccc1CNC(=O)COc1ccccc1-c1nnc(-c2ccccc2)o1,6,·,7,31*,8,19
CCOc1ccc(C(=O)CCC(=O)Nc2cccc(S(=O)(=O)Nc3cccc(Cl)c3)c2)cc1,0,6,33*,-47,1,32*
C=Cc1ccc(Cn2cc(S(=O)(=O)N3CCOCC3)ccc2=O)cc1,13,4,2,-44,3,57*
COc1ccc(NC(=O)Cn2c(C)cc(=O)n3nc(-c4cccc(C)c4)nc23)cc1,64*,22,47*,31*,1,16
CC1CCN(Cc2nc(-c3ccc(N4CCCCC4)nc3)no2)CC1,15,-5,1,2,2,9
CCOc1ccc(NC(=O)CCn2c(-c3ccc(OC)cc3)cc(C(C)=O)c2C)cc1,19,5,4,80*,0,70*
COc1ccc(-c2noc(-c3ccc(N4CCC5(CC4)OCCO5)nc3)n2)cc1,17,7,-1,34*,2,15
O=C(NCc1ccc2c(c1)OCO2)c1cn2cc(Cl)ccc2n1,7,-1,1,29,0,47*
COC(=O)c1ccc2c(=O)n(CCCC(=O)N3CCN(c4ccccc4)CC3)c(=O)[nH]c2c1,-16,0,-4,-48,-1,4
Cc1ccc(S(=O)(=O)c2cn(CC(=O)Nc3ccccc3)c3nc(C)ccc3c2=O)cc1,11,1,-2,-89,-6,-16
